In all, about 340,000 compounds went through this assay and about 6,200 (1.8%) were called active. About 10% were inconclusive and are not listed. Calls come from the whole dose curve; as a rule, active = well fitted activation curve with a large enough effect; inconclusive = small, poorly fitted or top-dose-only effect; inactive = no such curve, though single readings can be large or run the other way. What follows is part of a selection rich in actives, with near analogues and random picks from the rest.
Test: A quantitative high throughput screen for small molecules that induce DNA re-replication in SW480 colon adenocarcinoma cells. For re-replication activation: % of control where 0% means no effect. Note: nearly all actives have a fitted effect of over 55% in size.
Settings: Hoechst DNA content imaging, 48 h; series mostly up to 46.1 µM; re-replication activation: at the top concentration
Method in brief: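 SW480 cells exposed to compounds for 48 hr at 37 C, 5% CO2, then Hoechst-stained 40 min. Nuclear DNA content imaged by fluorescence scanning (405 nm excitation, 500-530 nm emission); re-replication scored as increased high-intensity nuclei.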
Potency is the fitted concentration of half-maximal effect.

re-replication activation, inactive:
C=CCC[C@H](Cc1ccc(F)cc1)C(=O)OC[C@@H](NC(=O)[C@@H](CC=C)CC(=O)N[C@H](CO)Cc1ccccc1)C(C)(C)C 0.781%
CNc1nc(=O)n(C2CCCO2)cc1C (stereo not given) 6.26%
CN(C)C(=O)CCc1ccc2c3c([nH]c2c1)[C@]1(CCC2CCCC2)[C@@H](C(=O)N2CCOCC2)C[C@H](CC(=O)NCc2ccco2)C(=O)N1CC3 19.7% [at 9.22 µM]
Cc1ccc(S(=O)(=O)N2CCCCC2)cc1C(=O)N(C)CC(=O)Nc1cccc(F)c1 3.47%
O=C(CCCCCCCC(=O)N1CCCCC1)N1CCCCC1 -6.64%
CC(C)Cc1nnc(N)s1 -5.57%
Cc1cc(N2CCN(c3ccccc3)CC2)nc(N2CCOCC2)n1 -2.59%
Cc1cccc(Nc2nc(-c3ccccc3)cs2)n1 -2.99%
COc1cccc(CNC(C)C(=O)Nc2ccc(S(=O)(=O)N3CCCC3)cc2)c1 (stereo not given) -23.3%
COc1ccc(-c2cc(C(=O)NCCCn3ccnc3)no2)cc1 -4.18%
Cc1ccc(Br)c(NS(=O)(=O)c2cccc(C(=O)N3CCNC(=O)C3)c2)c1 -2.86%
NNC(=O)c1ccc(Cl)cc1Cl 0.838%
CC(C)Sc1nc(N)nc2c1ncn2C1OC(CO)C(O)C1O (stereo not given) -2.18%
COc1ccc(NC(=O)Nc2ccc3c(c2)C(=O)N([C@H](C)CO)C[C@H](C)[C@@H](CN(C)C(=O)Nc2ccc4c(c2)OCO4)O3)cc1 0.217%
O=[N+]([O-])c1ccccc1NCc1ccc(Cl)cc1 1.16%
Cc1ccc(N2CCN(C3=NC(=O)/C(=C\c4cccs4)S3)CC2)cc1 -6.21%
COC(=O)CC(CC(=O)OC)n1cccc1 0.407%
COc1cc(C(=O)NC2CCN(C)CC2)ccc1Nc1ncc2c(n1)N(C1CCC(O)CC1)CCC(=O)N2C (stereo not given) -0.0388%
O=C(CN1C(=O)/C(=C\c2ccccc2F)SC1=S)Nc1nc2ccccc2s1 -5.4%
CN1CCN(CCCNC(=O)c2ccc(/C=C3\Oc4ccccc4N(Cc4ccc(Cl)cc4)C3=O)cc2)CC1 6.87%
CC[C@]12c3[nH]c4ccc(OC)cc4c3CCN1C(=O)C(CC(=O)NCCN1CCOCC1)C[C@@H]2C(=O)N1CCN(C(=O)C2CC2)CC1 (stereo not given in full) 11.8%
CC(C)(C)c1ccc(C(=O)NCc2ccco2)cc1 -17.2%
CC(C)Cn1cnc2c(SCc3ccc(Cl)cc3)nc(N)nc21 -9.4%
COc1ccccc1N(CC(=O)Nc1ccc(C)cc1Cl)S(=O)(=O)c1cccs1 0.978%
Cc1cc(Oc2ccc(Cl)cc2)nc(SCC(=O)c2ccccc2)n1 12.8%
CC(C)(C)c1nnc2sc(SCC(O)=C(C#N)c3nc4ccccc4[nH]3)nn2c1=O -1.77%
Cc1ccc(C2=N/C(=C\c3ccc(OS(=O)(=O)c4ccc(C)cc4)cc3)C(=O)O2)cc1 -12.8%
NC(=O)C1(Nc2ccc(-c3ccccc3)cc2)CCCC1 3.19%
Nc1cc(=O)n(Cc2ccccc2)c(=O)n1Cc1ccccc1 0.57%
c1ccc(CNc2ncnc3[nH]ncc23)cc1 4.58%
Cc1cc(C(=O)Nc2c(C)n(C)n(-c3ccccc3)c2=O)cs1 -10.3%
Cc1cc(N2CCCC2)ccc1NC(=O)COc1ccc(Cl)cc1 -5.98%
COc1cc(CN2CCC(n3nccc3NC(=O)CCCc3ccccc3)CC2)ccc1O -4.37%
C[C@@H]1ON(C)[C@H]2C[C@H]3c4cc(N5CCN(C)CC5)ccc4CCN3C(=O)[C@@H]12 -3.9%
Cc1ccc(C2CC(=O)NC(SCC(=O)OCc3ccccc3)=C2C#N)o1 (stereo not given) 3.01%
CC12CCC(C(=O)N(c3cccc(Cl)c3)C1=O)C2(C)C (stereo not given) 18.4%
O=C1c2ccccc2[C@@H]2C[C@@H](O)[C@H](Nc3ccccc3Cl)CCN12 7.29%
CC(NC(=O)COC(=O)CCC(=O)c1ccc(Cl)cc1)c1ccccc1 (stereo not given) -6.09%
Cc1ccc(-c2ccnc3[nH]n(-c4ccccc4)c(=O)c23)cc1 -3.91%
CCN1CCC(O)(/C=C/c2ccc(C)cc2)C(C(=O)/C=C/c2ccc(C)cc2)C1 (stereo not given) -1.86%
O=C(Nc1ccc(S(=O)(=O)N2CCOCC2)cc1)C1CCN(S(=O)(=O)c2ccc(Cl)cc2)CC1 -12%
COc1ccc(NC(=O)CN(C)C(=O)c2cccc(S(=O)(=O)N3CCN(c4ccccc4)CC3)c2)cc1 -64.6%
COc1ccc(CNC(=O)C2CC(c3ccc(C(F)(F)F)cc3)=NO2)cc1 (stereo not given) -4.92%
CCCN(C(=O)CSc1nnc(N)s1)c1c(N)n(Cc2ccccc2)c(=O)[nH]c1=O 26.3%
O=C(Nc1ccc2ccccc2c1[N+](=O)[O-])c1ccccc1 -2.97%
CC(C)C(NC(=O)c1c(F)cccc1F)C(=O)NNC(=O)c1ccccc1 (stereo not given) 3.18%
COc1cccc(NC(=O)CN(C)CC(=O)c2c(N)n(Cc3ccccc3)c(=O)n(C)c2=O)c1 -17.4%
CC(=O)N(O)CCCCCNC(=O)CCC(=O)N(O)CCCCCNC(=O)CCC(=O)N(O)CCCCCNC(=O)CCC(=O)O -1.74%
CCCN=C1N(C)C[C@@H]2[C@@H]3C(=O)N(Cc4ccccc4)C(=O)[C@@H]3[C@](C)(C(=O)OC)N12 0.326%
COc1ccc(C(=O)O)cc1S(=O)(=O)NC1CCN(Cc2ccccc2)CC1 -1.41%
CCOC(=O)C1=CN(Cc2ccc(Br)cc2)S(=O)(=O)NC1C (stereo not given) -17.8%
c1ccc2sc(NN=C3CCCC3)nc2c1 1.2%
CCOc1ccc(C(=O)Nc2cc(OC)ccc2OC)cc1 -6%
O=C(O)c1ccc(NC(=O)C2CCCCC2)cc1 -5.52%
Cc1ccc(S(=O)(=O)Nc2nc(C)cc(N/N=C/c3ccc(O)cc3)n2)cc1 -6.5%
C=CC[C@H](CC(=O)OC(C)(C)C)C(=O)OC[C@H]1CCCN1C(=O)[C@H](CC=C)CC(=O)N(CCO)Cc1ccccc1 -12.8%

Potency, active:
CCCOc1ccccc1C1CC(=O)Nc2cc3c(cc21)OCO3 (stereo not given) 3.66 µM
COc1ccc(CNc2nc(NCc3ccc(OC)cc3)c3ncn(C4CCCC4)c3n2)cc1 4.61 µM
C=CCSc1nc2c(c(=O)[nH]c(=O)n2C)n1Cc1ccccc1 1.64 µM
CCOc1ccc(-c2cc(C(=O)N/N=C/c3ccc(O)cc3)c3ccccc3n2)cc1 18.4 µM
C/C(=N\NC(=O)c1ccoc1C)c1ccccc1O 2.31 µM
Cc1[nH]c(=O)c(C(=O)/C=C/c2ccccc2)c2c1CCCC2 20.6 µM
O=C(CC1Nc2ccccc2NC1=O)Nc1ccccc1 (stereo not given) 12.6 µM
Cc1cccc(C2=N/C(=C/c3cccs3)C(=O)O2)c1 4.61 µM
COc1cc(C(=O)NC2CCN(Cc3ccccc3)CC2)cc(Cl)c1OC(C)C 18.4 µM
COc1ccc(-c2nc3cnccn3c2NC2CCCCC2)cc1-c1cccc(Cl)c1 5.17 µM
COc1ccc(-c2onc(C)c2-c2ccc3c(c2)OCCO3)c(O)c1 14.6 µM
CCC(C)N1C(=O)S/C(=C/c2ccc(Sc3nc4ccccc4[nH]3)o2)C1=O (stereo not given) 18.4 µM
CCCn1nc(NC(=O)C(C)C)c2cc3cc(OC)ccc3nc21 9.2 µM
COc1cc2c(cc1OC)CN(C(=O)c1cc(=O)c3ccccc3o1)CC2 13 µM

Reference: PubChem BioAssay AID624297 (National Center for Advancing Translational Sciences (NCATS), 2012)
